Results filed as inconclusive are left out. Activity calls are given as the source filed them. Calls come from the whole dose curve; as a rule, active = well fitted inhibition curve with a large enough effect; inconclusive = small, poorly fitted or top-dose-only effect; inactive = flat fitted curve, though single readings scatter.
Key:
Experiment in all cases: Cytotoxic Profiling of Annotated Libraries Using Quantitative High-Throughput Screening (AID 1296008); note: nearly all actives have a fitted effect of over 60% in size
Conditions in all cases: Five cell lines viability, CellTiter-Glo ATP luminescence, 48-72 h; max response: stronger effect = lower value
HaCat = system: HaCat
How it was run: (§1)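 Compounds were pin-transferred onto cells and incubated 48 or 72 hr at 37 degree Celsius, 95% humidity. CellTiter-Glo was added, plates sat 10 min at room temperature, then ATP-coupled luminescence was imaged as the viability read-out.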

KB-3-1 = system: KB-3-1
How it was run: as §1

NIH3T3 = system: NIH3T3
How it was run: as §1

Measured: max response
% is set by controls: 0 for no effect and ±100 for the full control effect.

CC1=CCC(C(C)(C)O[C@@H]2O[C@H](CO[C@@H]3O[C@@H](C)[C@H](O)[C@@H](O)[C@H]3O)[C@@H](O)[C@H](O)[C@H]2O)CC1 (stereo not given in full)
inactive: HaCat 1.99% | KB-3-1 | NIH3T3 2.56%

C=C1[C@H](OC(C)=O)[C@H]2[C@@H](OC(C)=O)[C@](C)(OC(C)=O)C[C@]2(OC(C)=O)C(=O)[C@H](C)/C=C/C(C)(C)C(=O)[C@H](OC(=O)C(C)C)[C@H]1OC(C)=O
inactive: HaCat -2.43% | KB-3-1 | NIH3T3 2.17%

O=C(Nc1ccccc1)N1CCN(Cc2ccc3ccccc3n2)CC1
inactive: HaCat -4.72% | KB-3-1 -4.71% | NIH3T3 1.66%

C[C@@H]1O[C@@H](O[C@@H]2[C@@H](O)[C@H](O[C@H]3[C@H](O[C@H]4CC[C@@]5(C)C(CC[C@]6(C)C5CC=C5[C@@H]7CC(C)(C)CC[C@]7(C(=O)O[C@@H]7O[C@H](CO)[C@@H](O)[C@H](O)[C@H]7O[C@@H]7O[C@@H](C)[C@H](O[C@@H]8O[C@@H](C)[C@H](O)[C@@H](O)[C@H]8O)[C@@H](O)[C@H]7O)CC[C@]56C)[C@@]4(C)CO)O[C@H](C(=O)O)[C@@H](O)[C@@H]3O)O[C@H](CO)[C@H]2O)[C@H](O)[C@H](O)[C@H]1O (stereo not given in full)
inactive: HaCat 4.58% | KB-3-1 5.11% | NIH3T3 2.85%

CC(=O)O[C@@H]1c2c3c(cc(O)c2C(=O)O[C@@H]1C)O[C@@]1(C)[C@@H](O)C[C@H]2C(C)(C)C(=O)C=C[C@]2(C)[C@@H]1C3
inactive: HaCat 3.68% | KB-3-1 | NIH3T3 -3.36%
